Test results as given in PubChem BioAssay (EPA / NIEHS).
Records with an inconclusive call do not appear. Calls of active or inactive are those of the source. Rule for the calls: active = hit-call score of the fitted dose curve at least 0.9, where 1 is the maximum; inconclusive = response in the unintended direction; inactive = score below 0.9.

Assays:
[1] = target: Cellular tumor antigen p53 (Homo sapiens) (UniProt P04637); experiment: TOX21_p53_BLA_p2_ratio: Tox21 HCT-116 p53 Agonism Beta-lactamase Assay, Ratio, Phase 2 (AID 2283592)
Method in brief: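 Gain-of-signal p53 agonism was scored from the beta-lactamase FRET ratio (460/530 nm, 405 nm excitation) in HCT116 cells treated 16 h at 37C, 5% CO2, with DMSO serving as negative control and baseline.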

[2] = target: Cellular tumor antigen p53 (Homo sapiens) (UniProt P04637); experiment: TOX21_p53_BLA_p3_ratio: Tox21 HCT-116 p53 Agonism Beta-lactamase Assay, Ratio, Phase 3 (AID 2283596)
Method in brief: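 HCT116 p53-bla cells (4000/well) given compound in DMSO (217-fold dilution) after 5 h, incubated 16 h at 37C. CCF4-AM substrate 2 h at room temperature; 460/530 nm emission ratio, gain fitted against DMSO.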

[3] = TOX21_p53_BLA_p5_viability: Viability Assessment in the Tox21 HCT-116 p53 Agonism Beta-lactamase Assay, Phase 5 (AID 2283600)
Method in brief: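 After the 460/530 nm beta-lactamase measurement, the wells received an ATP-detection luciferase reagent; signal was read 30 min later at RT. Compound treatment lasted 16 h on cells pre-incubated 5 h post-seeding.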

[4] = target: Cellular tumor antigen p53 (Homo sapiens) (UniProt P04637); experiment: TOX21_p53_BLA_p4_ratio: Tox21 HCT-116 p53 Agonism Beta-lactamase Assay, Ratio, Phase 4 (AID 2283601)
Method in brief: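 Signal is the blue/green (460nm/530nm) ratio of cleaved versus uncleaved CCF4-AM substrate, read after 2 h substrate loading. Cells were HCT116 carrying the p53-responsive beta-lactamase reporter, dosed 16 h at 37C, 5% CO2; CellTiter-Glo measured in parallel.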

[5] = TOX21_p53_BLA_p4_viability: Viability Assessment in the Tox21 HCT-116 p53 Agonism Beta-lactamase Assay, Phase 4 (AID 2283597);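 note: hits lower the luminescence signal meaning cytotoxicity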
Method in brief: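 Following a 16 h exposure at 37C, the treated HCT116 wells were first read for the FRET ratio. They were then lysed with CellTiter-Glo, and ATP luminescence was recorded after 30 min at room temperature.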

[6] = target: Cellular tumor antigen p53 (Homo sapiens) (UniProt P04637); experiment: TOX21_p53_BLA_p5_ratio: Tox21 HCT-116 p53 Agonism Beta-lactamase Assay, Ratio, Phase 5 (AID 2283599)
Method in brief: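 Beta-lactamase reporter ratio (blue 460 nm over green 530 nm, 405 nm excitation) after 2 h CCF4-AM loading, in HCT-116 cells exposed 16 h at 37 C to compounds pinned at 217-fold dilution. Increases relative to DMSO baseline scored.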

[7] = target: Thyroid hormone receptor alpha (Rattus norvegicus) + Thyroid hormone receptor beta (Rattus norvegicus) (UniProt P18113+P63059); experiment: TOX21_TR_LUC_GH3_Antagonist_Followup: Tox21 GH3 Thyroid Hormone Receptor Antagonism Luciferase Follow-Up Assay (AID 2283942)
Method in brief: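 Confirmatory qHTS, antagonist mode: T3 (1.0 nM final) + test cpd, 15 conc, 92 uM–5nM final, GH3 rat pituitary line, 24 h, 37C. Luc reporter, RLU vs DMSO.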

THRA (gene 7067) = THRA (gene 7067) (UniProt P10827); experiment: TOX21_TRA_COA_Antagonist_Followup_ratio: Tox21 Thyroid Hormone Receptor alpha Antagonism through Coactivator Recruitment Follow-Up Assay, Ratio (AID 2283953)
Method in brief: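 This follow-up to the GH3 luciferase screen checks specificity in a cell-free format. It measures SRC-2 coactivator peptide binding to TRα LBD by TR-FRET and scores loss of ratio signal relative to DMSO.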

THRB (gene 7068) [8] = target: THRB (gene 7068) (UniProt P10828); experiment: TOX21_TRB_BLA_Antagonist_Followup_ratio: Tox21 Thyroid Hormone Receptor beta Antagonism Beta-lactamase (BLA) Follow-Up Assay, Ratio (AID 2283958)
Method in brief: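 In this antagonist-mode follow-up, a stably integrated GAL4-TRβ LBD fusion drives a UAS-beta-lactamase reporter in HEK293T cells. Loss of ratio signal relative to DMSO after 18 h treatment indicates activity; parallel CellTiter-Glo flags cytotoxicity.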

THRB (gene 7068) [9] = target: THRB (gene 7068) (UniProt P10828); experiment: TOX21_TRB_COA_Antagonist_Followup_ratio: Tox21 Thyroid Hormone Receptor beta Antagonism through Coactivator Recruitment Follow-Up Assay, Ratio (AID 2283967)
Method in brief: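 Test compound was incubated with 5.0 nM GST-TRβ LBD in 0.10% BSA. Then 200 nM fluorescein-SRC-2 peptide and 2 nM terbium anti-GST antibody were added. TR-FRET (520:495 nm) was measured and normalized to DMSO and T3 controls.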

[10] = target: Retinoic acid receptor RXR-alpha (Homo sapiens) (UniProt P19793); experiment: TOX21_TR_RXR_BLA_Antagonist_Followup_ratio: Tox21 Thyroid Hormone Receptor beta Retinoid X Receptor alpha (RXRa) Antagonism Beta-lactamase (BLA) Follow-Up Assay, Ratio (AID 2283972)
Method in brief: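 After 5 h attachment at 37C, HEK293T RXRa-bla cells (2,500/well, 2% charcoal-stripped FBS, no phenol red) received compounds at 11 concentrations in triplicate for 16 h. Beta-lactamase read as 460:530 nm ratio after 2 h RT substrate loading.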

Measured: outcome

Cellular tumor antigen p53 (Homo sapiens), sequence (P04637 whole entry, looked up): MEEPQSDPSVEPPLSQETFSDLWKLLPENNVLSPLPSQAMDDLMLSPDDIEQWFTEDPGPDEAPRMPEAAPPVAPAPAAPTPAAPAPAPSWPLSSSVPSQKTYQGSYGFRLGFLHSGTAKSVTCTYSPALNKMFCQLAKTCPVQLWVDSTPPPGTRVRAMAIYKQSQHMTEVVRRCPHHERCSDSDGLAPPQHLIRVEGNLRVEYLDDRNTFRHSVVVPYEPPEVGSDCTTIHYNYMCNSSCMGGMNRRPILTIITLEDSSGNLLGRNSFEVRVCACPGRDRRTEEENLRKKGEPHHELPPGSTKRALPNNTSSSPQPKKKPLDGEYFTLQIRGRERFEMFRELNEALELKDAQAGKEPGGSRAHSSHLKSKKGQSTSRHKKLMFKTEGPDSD
THRB (gene 7068), sequence (P10828 whole entry, looked up, the tested form may be a part): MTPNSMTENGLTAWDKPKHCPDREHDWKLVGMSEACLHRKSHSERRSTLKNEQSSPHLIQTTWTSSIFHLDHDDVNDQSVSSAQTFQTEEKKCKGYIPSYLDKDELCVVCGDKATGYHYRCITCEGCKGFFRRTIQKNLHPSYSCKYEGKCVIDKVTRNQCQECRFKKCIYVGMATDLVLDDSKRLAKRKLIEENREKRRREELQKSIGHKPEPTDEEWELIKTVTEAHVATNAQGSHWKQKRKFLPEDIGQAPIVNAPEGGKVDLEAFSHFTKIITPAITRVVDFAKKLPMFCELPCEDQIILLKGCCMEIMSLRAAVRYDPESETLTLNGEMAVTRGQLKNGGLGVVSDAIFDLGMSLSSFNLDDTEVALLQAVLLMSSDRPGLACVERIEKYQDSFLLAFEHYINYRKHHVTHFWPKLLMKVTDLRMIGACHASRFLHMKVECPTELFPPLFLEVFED
Retinoic acid receptor RXR-alpha (Homo sapiens), sequence (P19793 whole entry, looked up): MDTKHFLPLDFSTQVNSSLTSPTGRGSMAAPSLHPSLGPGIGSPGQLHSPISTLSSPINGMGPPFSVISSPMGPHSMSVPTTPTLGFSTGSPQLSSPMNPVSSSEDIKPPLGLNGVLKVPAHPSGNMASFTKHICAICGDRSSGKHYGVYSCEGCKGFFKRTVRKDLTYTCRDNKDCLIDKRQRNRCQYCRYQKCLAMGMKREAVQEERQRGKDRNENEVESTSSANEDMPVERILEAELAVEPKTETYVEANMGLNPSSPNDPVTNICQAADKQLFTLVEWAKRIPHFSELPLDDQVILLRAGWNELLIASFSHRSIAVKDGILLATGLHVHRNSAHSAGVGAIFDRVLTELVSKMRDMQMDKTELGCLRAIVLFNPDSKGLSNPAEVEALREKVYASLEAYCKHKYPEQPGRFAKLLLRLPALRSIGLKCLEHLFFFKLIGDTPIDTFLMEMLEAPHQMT
THRA (gene 7067), sequence (P10827 whole entry, looked up, the tested form may be a part): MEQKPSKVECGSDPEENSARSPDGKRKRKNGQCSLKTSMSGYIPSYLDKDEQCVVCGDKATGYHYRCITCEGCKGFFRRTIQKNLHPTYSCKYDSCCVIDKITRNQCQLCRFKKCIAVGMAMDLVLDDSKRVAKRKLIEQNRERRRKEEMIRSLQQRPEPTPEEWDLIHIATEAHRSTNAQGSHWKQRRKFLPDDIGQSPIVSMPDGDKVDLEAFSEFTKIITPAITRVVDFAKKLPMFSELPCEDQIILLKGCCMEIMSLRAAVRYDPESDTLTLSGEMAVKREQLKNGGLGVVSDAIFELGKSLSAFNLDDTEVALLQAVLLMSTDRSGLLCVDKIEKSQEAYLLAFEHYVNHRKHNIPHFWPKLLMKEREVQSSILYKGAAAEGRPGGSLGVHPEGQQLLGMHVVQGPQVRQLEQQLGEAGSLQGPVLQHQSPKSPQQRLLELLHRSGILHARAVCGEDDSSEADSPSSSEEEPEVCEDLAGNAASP

OCC(O)COc1ccc(Cl)cc1 (stereo not given)
inactive: [1] | [2] | [3] | [4]

NS(=O)(=O)c1cc(-c2nn[nH]n2)c(NCc2cccs2)cc1Cl
inactive: [1] | [2] | [3]

CN1CCN(c2c(F)cc3c(=O)c(C(=O)O)cn4c3c2SCC4)CC1
inactive: [1] | [2] | [4]

Cc1cccc(C)c1NC(=O)NC1=CCCN1C
inactive: [1] | [5]

NC(=O)Cc1cccc(C(=O)c2ccccc2)c1N
inactive: [1] | [2] | [4]

O=C(OC1C[C@@H]2CC3C[C@H](C1)N2CC3=O)c1c[nH]c2ccccc12 (stereo not given in full)
inactive: [1] | [5]

CCCn1cc[n+](C)c1C
inactive: [1] | [5] | [6]

N=C(N)c1ccccc1
inactive: [1] | [2] | [4]

O=C1OC(OC(=O)c2cccnc2Nc2cccc(C(F)(F)F)c2)c2ccccc21 (stereo not given)
not listed: [5] | [6]
inactive: all other assays above

CN(C)CC[C@@H](c1ccc(Cl)cc1)c1ccccn1
inactive: [1] | [5] | [6] | [4]

CN(C)c1ccc(SC#N)cc1
inactive: [1] | [5] | [6] | [4]
